Screening results (PubChem BioAssay)
GSH bead fluor – compound fluorescence on glutathione beads, profiling panel, artefact control, biophysical, 488/530 nm, flow cytometry. GSH beads flow cytometry, compound fluorescence 488/530 nm; active compounds read high. fluorescence (KMESF) at 10 µM. hit rate 0.25% among 190,000. AID 1776, 2009; in the data active = fluorescence above about 89;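 note: glutathione beads carrying GST-tagged Bcl family fusion proteins plus one bare bead set; values are compound well signal with DMSO vehicle wells as background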
RGS4-Gao reg – modulators of RGS4 binding to Galphao, primary screen, biochemical, multiplexed bead flow cytometry. hit rate 0.33% among 220,000. AID 1415, 2008. binding response (% of control), % at 10 µM. actives lie on both sides. Guanine nucleotide-binding protein G(o) subunit alpha (Homo sapiens), P09471; in the data active = binding response below about 49% or above about 150%; inactive = in between;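 note: fluorescent Galphao activated with aluminum fluoride binding bead-coupled RGS4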
Target sequence (P09471 whole entry, looked up): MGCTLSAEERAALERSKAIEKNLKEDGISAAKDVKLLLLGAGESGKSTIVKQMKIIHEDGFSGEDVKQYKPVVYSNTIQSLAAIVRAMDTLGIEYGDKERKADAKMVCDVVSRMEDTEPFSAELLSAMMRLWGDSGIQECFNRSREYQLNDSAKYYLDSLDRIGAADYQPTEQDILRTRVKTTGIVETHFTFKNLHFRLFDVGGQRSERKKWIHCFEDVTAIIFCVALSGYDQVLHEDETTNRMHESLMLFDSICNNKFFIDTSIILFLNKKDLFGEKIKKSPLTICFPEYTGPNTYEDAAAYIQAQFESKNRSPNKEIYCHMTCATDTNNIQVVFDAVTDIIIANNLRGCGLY
RGS8-Gao – RGS8-Galphao binding modulators, primary screen, biochemical, multiplexed bead flow cytometry; Guanine nucleotide-binding protein G(o) subunit alpha (Homo sapiens), P09471; actives lie on both sides; response (percent of control binding), % at 10 µM; hit rate 0.34% among 220,000; in the data active = response below about 60% or above about 140%; inactive = in between;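 note: Galphao activated as the GDP aluminium fluoride complex binding bead-coupled RGS8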
RGS16-Gao HTS – modulators of RGS16 binding to Galphao, primary screen, biochemical, human proteins, multiplexed bead flow cytometry; Regulator of G-protein signaling 16 (Homo sapiens) + Guanine nucleotide-binding protein …; hit rate 0.38% among 220,000; bead-based flow cytometry RGS16-Galphao binding, fluorescence; actives lie on both sides; binding response (% of control), % at 10 µM; AID 1441, 2008; call rule not given here;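 note: Galphao activated by GDP with aluminum fluoride before binding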
Target sequence (O15492 whole entry, looked up): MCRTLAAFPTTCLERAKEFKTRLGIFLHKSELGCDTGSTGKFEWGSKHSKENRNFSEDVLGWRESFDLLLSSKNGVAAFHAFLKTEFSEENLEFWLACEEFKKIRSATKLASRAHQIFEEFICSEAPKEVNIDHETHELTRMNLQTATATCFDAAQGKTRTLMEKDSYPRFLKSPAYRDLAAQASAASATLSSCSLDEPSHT
Target sequence (P09471 whole entry, looked up): as the sequence (P09471 whole entry, looked up) above
RGS7-Gao – RGS7-Galphao binding modulators, primary screen, biochemical, multiplexed bead flow cytometry. Guanine nucleotide-binding protein G(o) subunit alpha (Homo sapiens), P09471. hit rate 0.35% among 220,000. actives lie on both sides. AID 1439, 2008. binding response (% of control), % at 10 µM; in the data active = binding response below about 49% or above about 150%; inconclusive = no clear call, values can overlap the other calls; inactive = in between;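 note: fluorescent Galphao held in activated GDP-AlF4 state binding bead-coupled RGS7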
Avidin bead fluor – green autofluorescence of compounds with avidin beads – biophysical, 488/530 nm, flow cytometry, artefact control, profiling panel; compound fluorescence 488/530 nm; active compounds read high; fluorescence (KMESF) at 10 µM; hit rate 0.38% among 220,000; in the data active = fluorescence above about 47
* marks the source's active call; other numbers are inactive results; ? = inconclusive; . = no result shown. Most compounds without a hit are left out; they make up all but 1.2% or so of the library.

SMILES	GSH bead fluor	RGS4-Gao reg	RGS8-Gao	RGS16-Gao HTS	RGS7-Gao	Avidin bead fluor
C=CCN=C1S/C(=C\c2ccc(Cl)cc2)C(=O)N1CC=C	.	122.3	98.5	113.7	?	49*
Cc1ccc2nc3c(cc2c1)c(NC(=O)c1ccccn1)nn3CC(C)C	25	105.6	106.3	111.3	111.5	62*
CCOC(=O)Nc1ccc(C)cc1NC(=O)OCC	13	99.3	102.5	102.3	105.0	46
COC(=O)COc1ccc(S(=O)(=O)Nc2ccccc2C(=O)OC)cc1	39	111.0	103.9	108.0	146.1	63*
Cc1nonc1CN(C)C(=O)CC1C(=O)NCCN1Cc1cccc(C(F)(F)F)c1 (configuration not stated)	12	95.5	99.3	105.5	92.0	11
COCCCn1c(SCC(=O)Nc2ccc(C(C)=O)cc2)nc2ccccc2c1=O	259*	94.4	100.1	92.0	98.8	7
OCC#CCSc1nnc(-c2ccncc2)o1	251*	101.8	100.6	99.6	100.4	17
Cc1cccc(N(CC(=O)N/N=C/c2cc([N+](=O)[O-])ccc2Cl)S(C)(=O)=O)c1C	8	102.5	99.8	99.7	105.1	49*
c1coc(CNC2CCCCCCC2)c1	11	91.0	69.0	110.6	140.8	84*
NCCSc1c(-c2ccc(Cl)cc2)[nH]c2ccccc12	.	103.9	102.1	105.7	?	6
COc1ccc(OC)c(C(=O)CSc2nc3ccccc3n2CC(=O)NC(C)(C)C)c1	270*	102.9	104.5	111.0	106.4	7
CCC(=O)N1CCc2cc(S(=O)(=O)NC(Cc3ccccc3)C(=O)NC3CCCCC3)ccc21 (configuration not stated)	22	104.1	106.7	105.0	104.4	13
CCOc1ccc(N2C(=O)CC(Sc3nc(C)cc(C)n3)C2=O)cc1 (configuration not stated)	17	104.0	103.5	99.1	105.0	6
CN(C)c1nnnn1-c1ccc(Oc2ncc(C(F)(F)F)cc2Cl)cc1	13	103.8	106.9	124.2	105.2	22
FC(F)(F)Oc1ccc(NC(=S)Nc2ccccc2N2CCOCC2)cc1	.	106.8	105.4	103.5	?	7
Cc1ccccc1CS(=O)(=O)c1nnc([C@H](Cc2ccccc2)NC(=O)OC(C)(C)C)o1	6	115.8	93.6	92.3	131.7	48*
CC(=O)NCC(=O)N1CCCC(C(=O)c2ccc(Oc3ccccc3)cc2)C1 (configuration not stated)	15	87.2	87.9	89.0	79.8	6
O=C(COC(=O)c1cc(S(=O)(=O)N2CCCCC2)ccc1N1CCOCC1)NCCc1ccc(F)cc1	16	104.8	106.6	120.8	99.6	9
COC(=O)Nc1ccc2c(c1)OCO2	100*	84.2	95.3	91.5	87.4	4
Cc1ccc(C)c(C(=O)COC(=O)c2cc(Cl)nc3ccccc23)c1	5	96.2	95.8	90.8	95.3	1
Cc1oc(C)c2c(=O)ccc3c(c12)OC(N)=C(C#N)C3c1ccccc1 (configuration not stated)	585*	101.5	104.3	104.2	104.8	6
Cc1ccc(C(=O)NC2c3ccccc3-c3ccccc32)cc1	19	106.6	100.2	99.2	142.8	60*
CS(=O)(=O)N1CCC(C(=O)Nc2ccc(F)cc2F)CC1	24	103.7	101.2	100.2	118.2	79*
CC(C(Sc1ccccc1N)c1ccccc1)[N+](=O)[O-] (configuration not stated)	.	96.1	94.6	90.3	?	7
COc1ccc(Nc2nc(N)c([N+](=O)[O-])c(NCc3ccccc3)n2)cc1	.	128.3	101.5	120.3	?	56*
SMILES	GSH bead fluor	RGS4-Gao reg	RGS8-Gao	RGS16-Gao HTS	RGS7-Gao	Avidin bead fluor
CC(=O)Nc1cccc(OCC(=O)Nc2ccccc2)c1	37	105.6	103.7	101.5	104.0	20
COc1ccc(-c2cc(-c3ccccc3)nc(SCC(=O)Nc3nccs3)c2C#N)cc1	14	110.2	105.0	121.5	112.8	56*
CC1CCN(S(=O)(=O)c2ccc(S(=O)(=O)NCc3ccccc3)cc2)CC1	44	93.0	100.9	103.1	97.0	4
CC(=O)Nc1ccccc1C(=O)C(=O)Nc1ccc(C(=O)N2CCOCC2)cc1	11	99.0	99.4	105.2	104.2	23
c1ccc2c(-c3cn4ccccc4n3)c[nH]c2c1	15	120.5	115.1	125.8	122.9	24
CCOC(=O)c1c(C)[nH]c(C(=O)Cn2nnc(-c3ccccc3)n2)c1C	265*	105.0	97.6	104.2	105.2	18
CCOc1ccc(NC(=O)CSc2nc3ccccc3c(=O)n2CCCC(=O)NCCCN2CCCC2=O)cc1	16	104	104	107	103	16
CC(C)NC(=O)CSCc1c(F)cccc1Cl	121*	93.7	98.3	95.7	97.9	5
Cc1cccc(OCc2nnc(SCc3cc(=O)[nH]c4ccccc34)n2-c2ccccc2)c1	11	100.9	96.9	69.0	103.0	6
Cc1oc(C)c2c(=O)ccc3c(c12)OC(N)=C(C#N)C3c1ccccc1Cl (configuration not stated)	138*	101.6	101.9	101.3	97.1	23
CC1CC(=O)C(C2c3ccccc3CCN2C(=O)CCl)C(=O)C1 (configuration not stated)	10	99.0	100.3	99.9	106.2	13
O=C(N/N=C/c1ccc(-c2ccc(S(=O)(=O)Nc3ncccn3)cc2)o1)c1cc2ccccc2cc1O	28	112.3	100.3	100.8	102.5	50*
Cc1ccccc1NC(=O)C1CCCN1C(=O)NC1CCCCC1 (configuration not stated)	263*	102.4	102.7	104.2	102.5	8
Nc1cc(=O)[nH]c(SCc2ccc(Cl)cc2)n1	19	105.4	102.8	103.7	109.6	50*
CCn1c(SCC(=O)C(C)(C)C)nnc1-c1ccccn1	32	97.8	97.6	103.3	100.5	15
O=C1CSC(=S)N1c1cccnc1	266*	99.7	101.1	99.2	97.6	7
CCOc1ccc(OCC)c(NC(=O)C2CCCN(c3ncccn3)C2)c1 (configuration not stated)	264*	104.0	102.8	104.7	103.4	7
CCN(CC)S(=O)(=O)c1ccc(OC)c(NC(=O)CSc2cc(Cl)ccc2Cl)c1	4	99.4	101.8	107.7	96.0	12
COc1cc(C(=O)COC(=O)CNC(=O)C2CCCCC2)cc(OC)c1OC	15	103.0	102.3	101.3	107.0	53*
COc1cc(C(=O)NNC(=S)NC(=O)c2ccc(Cl)cc2)cc(OC)c1OC	446*	109.4	99.4	107.3	103.5	20
Cn1ncc(Cl)c1C(=O)Nc1sc2c(c1C(N)=O)CCC2	99*	90.2	102.6	94.6	87.6	6
